# Assay results as given in PubChem BioAssay AID651548 (Broad Institute, 2012).
# Values joined by “and” are separate entries in the source; they are usually repeats but may differ in a detail not shown here. Equal values may be shown once. Among all 57,000 compounds or so, about 200 (0.35%) were called active. This excerpt belongs to a sample that is enriched for actives. Values without a mark were called inactive.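 Rule for the calls: active = mean inhibition of replicates at least 50% and every single replicate also reaching 50%; inconclusive = mean inhibition at least 50% but some replicate falls below 50%; inactive = mean inhibition under 50%.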
# Molecular target: Histone-lysine N-methyltransferase EZH2 (Homo sapiens) (UniProt Q15910)
# Assay: EZH2/PRC2 methyltransferase inhibitors, primary screen, biochemical, DELFIA time-resolved fluorescence, single point (AID 651548);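 note: dimethyl H3K27 on biotinylated H3 21-44 peptide detected by antibody; plate controls were median neutral control wells for no effect and median positive control wells for full effect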
# Settings: PRC2 H3K27 methylation, DELFIA TRF, 1 h; at 12.5 µM; stronger effect = higher value
# Sequence of Histone-lysine N-methyltransferase EZH2 (Homo sapiens) (Q15910 whole entry, looked up): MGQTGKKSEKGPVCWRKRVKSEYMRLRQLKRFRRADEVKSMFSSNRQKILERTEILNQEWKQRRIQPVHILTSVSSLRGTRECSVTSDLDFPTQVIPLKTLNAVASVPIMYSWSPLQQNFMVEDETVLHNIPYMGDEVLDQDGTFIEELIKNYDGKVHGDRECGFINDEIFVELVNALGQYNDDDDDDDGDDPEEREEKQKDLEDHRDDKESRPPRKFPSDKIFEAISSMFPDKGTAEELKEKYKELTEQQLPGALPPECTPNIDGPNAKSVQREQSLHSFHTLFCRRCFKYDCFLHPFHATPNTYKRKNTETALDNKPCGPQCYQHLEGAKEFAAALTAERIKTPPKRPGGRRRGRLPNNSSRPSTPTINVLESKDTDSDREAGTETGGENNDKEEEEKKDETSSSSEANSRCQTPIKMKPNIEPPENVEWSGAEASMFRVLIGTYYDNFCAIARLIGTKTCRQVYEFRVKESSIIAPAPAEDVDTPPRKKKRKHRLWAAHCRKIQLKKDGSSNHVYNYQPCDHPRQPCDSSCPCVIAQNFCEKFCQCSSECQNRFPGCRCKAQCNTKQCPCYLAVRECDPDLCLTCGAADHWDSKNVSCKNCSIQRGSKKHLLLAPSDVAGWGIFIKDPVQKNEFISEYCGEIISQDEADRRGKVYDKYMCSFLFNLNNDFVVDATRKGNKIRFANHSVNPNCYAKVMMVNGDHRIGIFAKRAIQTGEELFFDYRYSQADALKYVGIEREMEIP
row,SMILES,inhibition
1,O=C(C[C@@H]1CC[C@@H](NC(=O)c2ccc3c(c2)OCO3)[C@H](CO)O1)NCc1ccc(F)cc1,-0.86%
2,C[C@H]1CN([C@@H](C)CO)C(=O)c2cc(Br)cnc2O[C@@H]1CN(C)S(=O)(=O)c1ccc(F)cc1,30.8%
3,COC(=O)C1=CO[C@@H](O[C@@H]2O[C@H](CO)[C@@H](O)[C@H](O)[C@H]2O)[C@@H]2[C@@H](C)[C@@H](OC(=O)C3=CO[C@@H](O[C@@H]4O[C@H](CO)[C@@H](O)[C@H](O)[C@H]4O)[C@@H]4[C@@H](C)[C@@H](OC(C)=O)C[C@H]34)C[C@H]12,-4.29%
4,O=C(C[C@@H]1C=C[C@@H](NS(=O)(=O)c2ccc(F)cc2)[C@@H](CO)O1)NCCN1CCCCC1,7.22%
5,COc1cccc(NC(=O)N[C@H]2C=C[C@@H](CC(=O)Nc3ccc(-c4ccccc4)cc3)O[C@@H]2CO)c1,-1.25%
6,CNC[C@H]1OCCCC[C@H](C)Oc2ccc(NS(C)(=O)=O)cc2C(=O)N([C@@H](C)CO)C[C@H]1C,5.37%
7,CO[C@@H]1CN(C)C(=O)c2cc(NC(=O)C3CCC3)ccc2OC[C@H](C)N(C(=O)CN(C)C)C[C@@H]1C,-0.841%
8,CCC(=O)N1C[C@H](C)[C@H](OC)CN(C)C(=O)c2ccc(NC(=O)c3cnccn3)cc2OC[C@@H]1C,10.3%
9,CO[C@@H]1CN(C)C(=O)c2cc(NC(=O)c3ccno3)ccc2OC[C@@H](C)N(S(C)(=O)=O)C[C@@H]1C,4.22%
10,C[C@H](CO)N1C[C@H](C)[C@@H](CN(C)C(=O)c2ccccc2)OCCCC[C@H](C)Oc2ccc(NC(=O)c3ccccc3)cc2C1=O,-18.6%
11,CN(C)CC(=O)Nc1ccc2c(c1)[C@H]1C[C@@H](CC(=O)NCc3ccccn3)O[C@@H](CO)[C@H]1O2,-17%
12,CCCN1C[C@H](C)[C@@H](OC)CN(C)C(=O)c2ccc(NC(=O)C3CCOCC3)cc2OC[C@H]1C,7.14%
13,C[C@@H](NC(=O)C[C@@H]1CC[C@H](NC(=O)Cc2ccccn2)[C@H](CO)O1)c1ccccc1,5.38%
14,CO[C@@H]1CN(C)C(=O)c2ccc(NC(=O)C3CC3)cc2OC[C@@H](C)N(Cc2ccncc2)C[C@@H]1C,8.95%
15,O=C(O)CCCc1ccccc1,-7.51%
16,CO[C@@H]1CN(C)C(=O)c2cc(NS(=O)(=O)c3ccc(Cl)cc3)ccc2OC[C@H](C)NC[C@@H]1C,3.36%
17,O=C(C[C@H]1CC[C@H](NC(=O)c2ccncc2)[C@H](CO)O1)Nc1ccccc1,16.3%
18,C[C@@H]1CN([C@H](C)CO)S(=O)(=O)c2ccc(C#CC3(O)CCCC3)cc2O[C@@H]1CN(C)C(=O)c1cccnc1,5.12%
19,CO[C@@H](CN(C)C(=O)c1ccc2c(c1)OCO2)[C@@H](C)CN([C@H](C)CO)S(=O)(=O)c1ccccc1,-0.585%
20,C[C@@H]1CN([C@@H](C)CO)C(=O)c2c(c3ccccc3n2C)-c2ccccc2CO[C@H]1CN(C)C(=O)N[C@H](C)c1ccccc1,-0.352%
21,C[C@@H]1CCCCO[C@H](CN(C)C)[C@H](C)CN([C@@H](C)CO)C(=O)c2cc(NS(=O)(=O)c3ccccc3)ccc2O1,-7.21%

row,SMILES,inhibition
1,O=C(CCN1CCCCC1)N[C@H]1CC[C@H](CCNS(=O)(=O)c2ccc(F)cc2)O[C@@H]1CO,4.74%
2,C[C@@H]1CCCCO[C@@H](CN(C)Cc2ccncc2)[C@H](C)CN([C@H](C)CO)C(=O)c2cc(NC(=O)CCC(F)(F)F)ccc2O1,0.938%
3,COCC(=O)Nc1ccc2c(c1)[C@@H]1C[C@H](CC(=O)NCc3cc(F)ccc3F)O[C@@H](CO)[C@@H]1O2,-6.69%
4,COc1ccccc1-c1cccc(-c2nc(C(=O)N3CCN(C)CC3)cc3c2[C@H](CCO)N([S@@](=O)C(C)(C)C)C3)c1,1.13%
5,C[C@H](O)C#Cc1ccc2c(c1)O[C@H](CN(C)C(=O)C1CC1)[C@@H](C)CN([C@H](C)CO)S2(=O)=O,7.79%
6,O=C(Nc1ccccc1F)N[C@@H]1C=C[C@H](CC(=O)N2CCCCC2)O[C@@H]1CO,-6.07%
7,C[C@@H]1CN([C@H](C)CO)C(=O)c2cc(NC(=O)CCCN(C)C)ccc2O[C@@H](C)CCCCO[C@H]1CN(C)CC1CCCCC1,-6.09%
8,C[C@H](CO)N1C[C@H](C)[C@@H](CN(C)C(=O)c2cccc(F)c2)Oc2cc(-c3cncnc3)ccc2S1(=O)=O,14.3% and -4.79%
9,O=C(NCC[C@@H]1CC[C@@H](NC(=O)C2CCCC2)[C@H](CO)O1)c1cnccn1,-12%
10,CC(C)NC(=O)N(C)C[C@H]1Oc2ncc(-c3ccccc3F)cc2C(=O)N([C@@H](C)CO)C[C@@H]1C,-0.301%
11,CO[C@@H]1CN(C)C(=O)c2cc(NC(=O)c3ccccc3)ccc2OC[C@@H](C)N(C(C)=O)C[C@@H]1C,4.81%
12,C[C@@H]1CN([C@@H](C)CO)S(=O)(=O)c2ccc(-c3ccc(C#N)cc3)cc2O[C@H]1CN(C)Cc1ccccn1,5.38%
13,C[C@@H]1CN([C@@H](C)CO)S(=O)(=O)c2ccc(-c3ccc(F)cc3)cc2O[C@H]1CN(C)C(=O)c1ccccc1F,-11%
14,O=C(C[C@@H]1CC[C@@H](NC(=O)C2CC2)[C@H](CO)O1)NCc1ccncc1,9.6%
15,O=C(C[C@H]1CC[C@H](NC(=O)Nc2ccccc2F)[C@@H](CO)O1)NCc1ccccc1,4.86%
16,COc1ccccc1-c1cn(CC[C@H]2CC[C@@H](NC(=O)Cc3ccccn3)[C@@H](CO)O2)nn1,9.32%
17,C[C@@H]1CN([C@@H](C)CO)S(=O)(=O)c2ccc(C#CCC3CCCC3)cc2O[C@@H]1CN(C)C,-6.13%
18,COc1cccc(-c2cnc3c(c2)C(=O)N([C@H](C)CO)C[C@@H](C)[C@H](CN(C)Cc2ccc(F)cc2)O3)c1,10%
19,COCC(=O)Nc1ccc2c(c1)OC[C@H](C)N(Cc1ccccc1OC)C[C@@H](C)[C@@H](OC)CN(C)C2=O,-9.26%
20,O=C(N[C@@H]1CC[C@@H](CCNS(=O)(=O)Cc2ccccc2)O[C@@H]1CO)c1ccccc1F,-4.43%
21,CN1CCN(C(=O)C[C@@H]2C[C@@H]3c4cc(NC(=O)c5ccc6c(c5)OCO6)ccc4O[C@@H]3[C@H](CO)O2)CC1,-2.8%

row,SMILES,inhibition
1,COc1cccc(NC(=O)N[C@@H]2C=C[C@H](CC(=O)NCc3ccccn3)O[C@H]2CO)c1,-2.05%
2,COc1cccc(-c2ccc3c(c2)O[C@H](CN(C)C(=O)c2ccccc2F)[C@@H](C)CN([C@@H](C)CO)S3(=O)=O)c1,0.0695%
3,C[C@@H]1CN([C@@H](C)CO)C(=O)c2cc(-c3cccnc3)cnc2O[C@H]1CN(C)Cc1ccc(-c2ccccc2)cc1,7.86%
4,CN(C)C(=O)C[C@H]1C[C@@H]2c3cc(NC(=O)NC4CCCCC4)ccc3O[C@@H]2[C@@H](CO)O1,9.52%
5,Cc1ccc(S(=O)(=O)N[C@@H]2CC[C@H](CCn3cc(-c4cccc(F)c4)nn3)O[C@@H]2CO)cc1,-11.1%
6,CO[C@@H]1CN(C)C(=O)c2cc(NC(=O)c3cnccn3)ccc2OC[C@@H](C)N(C(=O)C2CC2)C[C@@H]1C,3.91%
7,CO[C@H]1CN(C)C(=O)c2ccc(NS(C)(=O)=O)cc2OC[C@@H](C)N(Cc2ccccc2)C[C@H]1C,27.6%
8,CN(C)CC(=O)N[C@H]1CC[C@@H](CCNC(=O)C2CCCC2)O[C@@H]1CO,4.19%
9,O=C(C[C@@H]1CC[C@H](NC(=O)Nc2ccc(F)cc2)[C@H](CO)O1)NCc1ccccn1,-0.96%
10,COc1ccccc1CNC(=O)C[C@H]1C[C@H]2c3cc(NS(=O)(=O)c4ccc(F)cc4)ccc3O[C@H]2[C@@H](CO)O1,-7.14%
11,C[C@@H]1CN([C@@H](C)CO)S(=O)(=O)c2ccc(C3=CCCCC3)cc2O[C@@H]1CN(C)C(=O)CN(C)C,-15.1%
12,CCC(=O)N1C[C@@H](C)[C@@H](OC)CN(C)C(=O)c2ccc(NC(=O)c3ccccc3)cc2OC[C@H]1C,2.93%
13,CO[C@@H]1CN(C)C(=O)c2cc(NC(C)=O)ccc2OC[C@@H](C)N(C(=O)NC2CCCCC2)C[C@H]1C,3.91%
14,O=C(CCCCCC(=O)Nc1ccccc1O)N/N=C/c1ccc(I)cc1,14.9%
15,O=C(CCCCCCC(=O)Nc1ccccc1O)N/N=C/c1ccc(C(F)(F)F)cc1,-17.5%
16,O=C(C[C@@H]1CC[C@H](NC(=O)C2CC2)[C@@H](CO)O1)NCc1ccncc1,3.36%
17,C[C@@H]1CN([C@H](C)CO)S(=O)(=O)c2ccc(C#CC3CCCCC3)cc2O[C@H]1CN(C)C(=O)Cc1ccncc1,-42.6% and -20.9%
18,CCCCc1nn(-c2ccccc2C(F)(F)F)c(=O)n1Cc1ccc(-c2ccccc2S(=O)(=O)NC(=O)c2sccc2C)cc1,62% (active)
19,CO[C@@H]1CN(C)C(=O)c2cc(NC(=O)C3CCOCC3)ccc2OC[C@@H](C)NC[C@@H]1C,5.55%
20,COc1cccc(S(=O)(=O)N[C@H]2C=C[C@H](CC(=O)NCc3ccc(Cl)cc3)O[C@@H]2CO)c1,7.24%
21,COc1cccc(-c2cnc3c(c2)C(=O)N([C@@H](C)CO)C[C@H](C)[C@H](CN(C)C(C)=O)O3)c1,1.62%

row,SMILES,inhibition
1,C[C@@H]1CN([C@@H](C)CO)C(=O)c2cc(Br)cnc2O[C@H]1CN(C)Cc1ccc(-c2ccccc2)cc1,32.3%
2,COCC(=O)N(C)C[C@@H]1Oc2ncc(C#C[C@H](C)O)cc2C(=O)N([C@@H](C)CO)C[C@@H]1C,-0.468%
3,O=C(N[C@@H]1CC[C@@H](CC(=O)N2CCc3ccccc3C2)O[C@@H]1CO)C1CCOCC1,-3.58%
4,C/C=C1/[C@H](O[C@@H]2O[C@H](CO)[C@@H](O)[C@H](O)[C@H]2O)OC=C2C(=O)O[C@@H]3C[C@@H](C(C)CO)[C@H](COC(=O)C[C@H]21)[C@H]3C (stereo partly specified),-12.8%
5,O=C(C[C@H]1C[C@H]2c3cc(NC(=O)C4CCC4)ccc3O[C@H]2[C@@H](CO)O1)NCc1ccc(Cl)cc1,-2.37%
6,CCC(=O)Nc1ccc2c(c1)C(=O)N(C)C[C@H](OC)[C@@H](C)CN(C(=O)c1cnccn1)[C@@H](C)CO2,11.1%
7,CN(C)CCCNC(=O)C[C@H]1C=C[C@@H](NC(=O)Cc2cccnc2)[C@H](CO)O1,13.4%
8,COc1ccccc1NC(=O)N[C@H]1CC[C@@H](CC(=O)N[C@@H](C)c2ccccc2)O[C@H]1CO,-11.3%
9,C[C@@H]1CN([C@H](C)CO)S(=O)(=O)c2ccc(C#CCN(C)C)cc2O[C@@H]1CN(C)C(=O)C1CCCCC1,1.46%
10,O=C(C[C@@H]1C[C@@H]2c3cc(NC(=O)NC4CCCC4)ccc3O[C@@H]2[C@H](CO)O1)NCC(F)(F)F,3.2%
11,O=C(C[C@H]1C=C[C@H](NC(=O)c2cccc(F)c2)[C@@H](CO)O1)NCc1ccc(Oc2ccccc2)cc1,-0.132%
12,CO[C@H]1CN(C)C(=O)c2ccc(NC(=O)c3cnccn3)cc2OC[C@@H](C)N(C(C)=O)C[C@H]1C,7.05%
13,C[C@H](NC(=O)C[C@H]1C=C[C@@H](NC(=O)C2CCOCC2)[C@@H](CO)O1)c1ccccc1,3.06%
14,O=C(C[C@H]1C[C@H]2c3cc(NC(=O)Nc4ccccc4)ccc3O[C@H]2[C@H](CO)O1)NC1CCCC1,2.44%
15,CC(C)(C)S(=O)N1Cc2cc(C(=O)O)nc(-c3cccc(-c4cc5ccccc5o4)c3)c2[C@@H]1CCO (stereo partly specified),9.63%
16,CC(C)NC(=O)N[C@@H]1CC[C@H](CCn2cc(-c3ccccc3)nn2)O[C@H]1CO,6.84%
17,CN(C)CC(=O)N[C@@H]1CC[C@@H](CCn2cc(C3CC3)nn2)O[C@H]1CO,-8.32%
18,COc1cccc(S(=O)(=O)N[C@@H]2C=C[C@H](CC(=O)NC3CCC3)O[C@H]2CO)c1,4.61%
